Reference: PubChem BioAssay
Active and inactive are the calls of the source.

How the values were obtained:
Albumin (Bos taurus) = Albumin (Bos taurus) (UniProt P02769); test: compounds binding labelled BSA control protein – biochemical, small-molecule microarray, Alexa647 label, 635/667 nm fluorescence, artefact control for SMM control protein annotation, profiling panel (AID 1118); conditions: BSA-A647 binding, fluorescence 635 nm, higher = more signal;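 also: score merges 667 nm emission intensity and signal-to-noise per printed compound spot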
Chain of Albumin (Bos taurus) (P02769 whole entry, looked up): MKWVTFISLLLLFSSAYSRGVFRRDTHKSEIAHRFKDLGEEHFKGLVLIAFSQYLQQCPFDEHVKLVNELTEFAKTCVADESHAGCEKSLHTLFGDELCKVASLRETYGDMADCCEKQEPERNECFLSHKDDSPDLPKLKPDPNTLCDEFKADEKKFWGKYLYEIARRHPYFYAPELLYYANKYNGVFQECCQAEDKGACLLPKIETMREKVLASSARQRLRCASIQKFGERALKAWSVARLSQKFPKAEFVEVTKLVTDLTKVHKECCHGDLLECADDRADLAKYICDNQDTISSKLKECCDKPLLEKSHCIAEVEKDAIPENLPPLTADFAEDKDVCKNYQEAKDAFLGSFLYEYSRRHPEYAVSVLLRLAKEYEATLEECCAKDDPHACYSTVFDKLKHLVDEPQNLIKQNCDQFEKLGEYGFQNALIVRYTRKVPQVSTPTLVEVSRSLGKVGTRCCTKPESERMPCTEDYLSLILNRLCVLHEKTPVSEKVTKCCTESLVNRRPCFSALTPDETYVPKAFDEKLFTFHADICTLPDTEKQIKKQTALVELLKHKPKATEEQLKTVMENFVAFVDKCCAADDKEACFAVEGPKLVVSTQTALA

[1] = probe aXIP binding to arrayed compounds – biochemical, NeuroSMM set, 635/667 nm fluorescence, primary screen (AID 1119); conditions: small-molecule microarray, higher = more signal, called active from +8 up or from −8 down;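 also: probe is the protein aXip251-270 applied at 1 µg/mL to compound-printed slides; binding of probe to printed compounds measured as 667 nm fluorescence plus signal to noise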
[2] = probe aNOTCH3 binding on compound microarray – biochemical, small-molecule microarray, 635/667 nm fluorescence, primary screen (AID 1120); conditions: higher = more signal;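 also: probe is a biotin-tagged antibody raised against NOTCH3 rather than NOTCH3 protein; score merges spot fluorescence near 667 nm with spot signal to noise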
[3] = probe aNOTCH2 binding on compound microarray – biochemical, small-molecule microarray, 635/667 nm fluorescence, primary screen (AID 1121); conditions: higher = more signal;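 also: score merges feature fluorescence read at 667 nm with its signal to noise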
[4] = biological target: Carbonic anhydrase 2 (Homo sapiens) (UniProt P00918); test: compounds binding carbonic anhydrase 2 – biochemical, small-molecule microarray, Alexa647-labelled CAII, profiling panel (AID 1122); conditions: CAII-A647 binding fluorescence, higher = more signal
[5] = COS7 lysate on small-molecule microarray, probe aHis, 635 nm (AID 1123); conditions: COS7 cell lysate, fluorescence, higher = more signal;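 also: z-score combines 667nm fluorescence intensity with signal-to-noise per printed compound spot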
[6] = probe aLAP1 signal on lysate-treated microarray – cell lysate, small-molecule microarray, COS7 lysate, primary screen (AID 1124); conditions: probe aLAP1, fluorescence, higher = more signal;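 also: lysate comes from COS7 cells expressing LAP1 and is applied at 0.3 µg/mL; score merges spot fluorescence near 667 nm with signal-to-noise over triplicate slides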
Sam68 (KHDRBS1) = test: compounds binding KHDRBS1 protein – biochemical, small-molecule microarray, 635 nm fluorescence, primary screen (AID 1125); conditions: higher = more signal;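 also: score merges 667 nm channel intensity with signal to noise over triplicate slides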
[7] = system: Chordin-like protein 2 (CHRDL2); test: compounds binding chordin-like 2 – biochemical, small-molecule microarray, 635 nm fluorescence, primary screen (AID 1126); conditions: fluorescence 635 nm, higher = more signal;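 also: printed compound slides probed with Chrdl2 protein at 4 µg/mL for 1 h at 4 C; score merges 667 nm emission intensity with signal to noise over three replicate slides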
[8] = biological target: Concanavalin-A (Canavalia ensiformis) (UniProt P02866); test: compounds binding concanavalin A lectin – biochemical, small-molecule microarray, Alexa647 label, 635 nm, artefact control for SMM control protein annotation, primary screen (AID 1127); conditions: ConA-A647 binding fluorescence, higher = more signal;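 also: z combines 667 nm emission intensity with signal-to-noise across three replicate slides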
Chain of Concanavalin-A (Canavalia ensiformis) (P02866 whole entry, looked up): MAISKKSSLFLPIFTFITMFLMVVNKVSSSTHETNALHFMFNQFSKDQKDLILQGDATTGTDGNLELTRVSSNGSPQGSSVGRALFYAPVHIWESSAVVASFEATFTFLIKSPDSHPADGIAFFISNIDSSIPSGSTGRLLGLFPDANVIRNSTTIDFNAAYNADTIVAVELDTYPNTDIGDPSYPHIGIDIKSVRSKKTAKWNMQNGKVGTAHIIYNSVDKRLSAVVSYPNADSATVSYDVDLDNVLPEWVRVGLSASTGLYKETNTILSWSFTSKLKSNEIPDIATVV

[9] = compounds binding Alexa647 anti-His antibody – biochemical, small-molecule microarray, 635 nm fluorescence, artefact control for SMM control protein annotation, primary screen (AID 1128); conditions: higher = more signal;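 also: score merges feature fluorescence with signal-to-noise for each printed compound spot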
[10] = system: Human papillomavirus type 1a E7 protein (residues 1-88); test: HPV1a E7 small-molecule binders, primary screen, biochemical, small-molecule microarray, residues 1-88, 635 nm (AID 1129); conditions: small-molecule microarray binding, fluorescence 635 nm; higher = more signal
[11] = biological target: Focal adhesion kinase 1 (Homo sapiens) (UniProt Q05397); test: PTK2 protein binding on printed compound slides – biochemical, small-molecule microarray, 635/667 nm fluorescence, BSA, DTT, primary screen (AID 1130); conditions: 635 nm fluorescence, higher = more signal;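 also: composite of spot emission at 667 nm and signal to noise over triplicate slides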
Chain of Focal adhesion kinase 1 (Homo sapiens) (Q05397 whole entry, looked up): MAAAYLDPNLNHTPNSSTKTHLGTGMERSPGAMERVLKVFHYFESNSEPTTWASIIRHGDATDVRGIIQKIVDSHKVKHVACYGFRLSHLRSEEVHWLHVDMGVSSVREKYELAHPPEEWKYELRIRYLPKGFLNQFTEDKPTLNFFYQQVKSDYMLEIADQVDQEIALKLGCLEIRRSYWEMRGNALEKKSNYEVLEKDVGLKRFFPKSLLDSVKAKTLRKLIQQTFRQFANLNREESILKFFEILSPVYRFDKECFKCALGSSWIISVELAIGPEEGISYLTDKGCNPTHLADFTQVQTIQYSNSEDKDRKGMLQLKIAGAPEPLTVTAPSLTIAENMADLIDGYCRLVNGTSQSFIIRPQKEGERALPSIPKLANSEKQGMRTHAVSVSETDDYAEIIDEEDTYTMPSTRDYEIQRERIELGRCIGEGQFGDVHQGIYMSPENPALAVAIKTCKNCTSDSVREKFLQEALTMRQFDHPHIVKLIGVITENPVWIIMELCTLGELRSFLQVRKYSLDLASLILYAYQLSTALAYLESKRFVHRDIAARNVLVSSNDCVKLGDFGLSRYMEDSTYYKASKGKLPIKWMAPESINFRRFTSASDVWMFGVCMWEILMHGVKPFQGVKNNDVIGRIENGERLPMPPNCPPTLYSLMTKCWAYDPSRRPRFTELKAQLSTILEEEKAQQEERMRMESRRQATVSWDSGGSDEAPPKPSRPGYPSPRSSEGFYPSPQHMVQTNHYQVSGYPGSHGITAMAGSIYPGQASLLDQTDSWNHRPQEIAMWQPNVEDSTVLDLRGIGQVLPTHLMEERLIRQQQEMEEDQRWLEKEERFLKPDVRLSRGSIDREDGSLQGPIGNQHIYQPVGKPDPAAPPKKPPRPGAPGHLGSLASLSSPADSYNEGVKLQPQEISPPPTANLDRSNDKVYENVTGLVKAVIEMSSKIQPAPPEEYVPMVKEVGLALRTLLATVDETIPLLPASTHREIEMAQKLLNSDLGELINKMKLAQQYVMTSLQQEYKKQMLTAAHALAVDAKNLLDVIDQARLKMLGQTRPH

[12] = system: Fibrinogen (Alexa647-labelled); test: Alexa647-fibrinogen binding to printed small molecules – biochemical, small-molecule microarray, 635/667 nm fluorescence, artefact control for SMM control-protein annotation, profiling panel (AID 1131); conditions: fibrinogen-A647 binding fluorescence, higher = more signal;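 also: z-score merges 667 nm fluorescence with per-spot signal-to-noise over triplicate slides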
[13] = biological target: Follistatin (Homo sapiens) (UniProt P19883); test: FST protein binding to printed compounds – biochemical, small-molecule microarray, 635/667 nm fluorescence, primary screen (AID 1132); conditions: 635 nm fluorescence, higher = more signal
Chain of Follistatin (Homo sapiens) (P19883 whole entry, looked up): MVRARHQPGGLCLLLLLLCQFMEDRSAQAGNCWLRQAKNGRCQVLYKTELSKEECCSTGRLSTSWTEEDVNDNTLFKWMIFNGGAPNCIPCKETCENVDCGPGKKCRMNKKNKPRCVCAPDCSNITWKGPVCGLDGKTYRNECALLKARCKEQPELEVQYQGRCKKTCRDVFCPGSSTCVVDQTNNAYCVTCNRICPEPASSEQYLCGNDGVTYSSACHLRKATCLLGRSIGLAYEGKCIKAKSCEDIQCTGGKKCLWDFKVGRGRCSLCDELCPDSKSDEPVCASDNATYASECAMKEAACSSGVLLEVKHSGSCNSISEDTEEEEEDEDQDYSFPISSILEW

[14] = biological target: Fibroblast growth factor 2 (Homo sapiens) (UniProt P09038); test: basic fibroblast growth factor binding to printed compounds – biochemical, small-molecule microarray, 635/667 nm fluorescence, primary screen (AID 1133); conditions: FGF2, fluorescence 635/667, higher = more signal
Chain of Fibroblast growth factor 2 (Homo sapiens) (P09038 whole entry, looked up): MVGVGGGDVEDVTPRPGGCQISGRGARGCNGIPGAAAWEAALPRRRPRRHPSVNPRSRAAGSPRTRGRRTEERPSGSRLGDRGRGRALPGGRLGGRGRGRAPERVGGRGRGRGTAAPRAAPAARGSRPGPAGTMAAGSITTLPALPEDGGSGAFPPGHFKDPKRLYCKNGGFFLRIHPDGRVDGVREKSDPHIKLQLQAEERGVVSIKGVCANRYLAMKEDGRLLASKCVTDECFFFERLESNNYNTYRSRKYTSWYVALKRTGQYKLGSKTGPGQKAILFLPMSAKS

[15] = JC-1 mitochondrial potential readout, lung cancer cells – cell-based, A549, JC-1 fluorescence, basal, 24 h, 100 nL, profiling panel (AID 1138); conditions: higher = more signal;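 also: A549 lung adenocarcinoma cells under basal conditions with no added stimulus; test concentration not given here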
Lefty1 = Lefty1 protein binding to printed compounds – biochemical, small-molecule microarray, 635/667 nm fluorescence, primary screen (AID 1139); conditions: fluorescence 635/667, higher = more signal
[16] = system: wheat germ agglutinin (Triticum aestivum), Alexa647-labelled; test: Alexa647-WGA lectin binding to printed small molecules – biochemical, small-molecule microarray, 635/667 nm fluorescence, artefact control for SMM control-protein annotation, profiling panel (AID 1140); conditions: WGA-A647 binding, 635 nm fluorescence, higher = more signal;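 also: score merges 667 nm feature emission with signal to noise over triplicate slides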
[17] = biological target: Luciferin 4-monooxygenase (Photinus pyralis) (UniProt P08659); test: inhibition of purified Photinus pyralis luciferase – biochemical, luminescence, purified enzyme, 2006 set, primary screen (AID 1141); conditions: purified firefly luciferase, SteadyGlo luminescence, 30 min; higher = more signal, called active from +8 up or from −8 down;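 also: cell-free assay with purified firefly luciferase at 100 ng per well in PBS; test concentration not given here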
Chain of Luciferin 4-monooxygenase (Photinus pyralis) (P08659 whole entry, looked up): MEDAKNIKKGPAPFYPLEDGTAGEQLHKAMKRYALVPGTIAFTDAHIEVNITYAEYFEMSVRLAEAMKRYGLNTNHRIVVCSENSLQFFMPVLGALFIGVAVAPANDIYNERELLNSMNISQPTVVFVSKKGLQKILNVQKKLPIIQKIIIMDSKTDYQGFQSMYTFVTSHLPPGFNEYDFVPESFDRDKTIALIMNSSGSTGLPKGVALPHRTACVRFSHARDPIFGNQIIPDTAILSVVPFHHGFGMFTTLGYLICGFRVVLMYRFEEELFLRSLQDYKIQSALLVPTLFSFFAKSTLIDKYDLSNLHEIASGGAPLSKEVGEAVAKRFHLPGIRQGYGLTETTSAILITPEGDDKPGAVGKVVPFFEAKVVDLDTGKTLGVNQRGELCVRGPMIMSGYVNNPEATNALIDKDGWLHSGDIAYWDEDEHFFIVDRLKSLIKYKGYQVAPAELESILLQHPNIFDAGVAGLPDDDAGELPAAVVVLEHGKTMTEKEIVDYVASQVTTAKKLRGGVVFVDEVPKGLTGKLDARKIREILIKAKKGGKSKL

Structure (SMILES)	composite z-score (Albumin (Bos taurus))	composite Z-score [1]	composite z-score [2]	composite z-score [3]	composite z-score [4]	composite z-score [5]	composite z-score [6]	composite z-score (Sam68 (KHDRBS1))	composite z-score [7]	composite z-score [8]	composite z-score [9]	composite z-score [10]	composite z-score [11]	composite z-score [12]	composite z-score [13]	composite z-score [14]	z-score [15]	composite z-score (Lefty1)	composite z-score [16]	z-score [17]
C=CCOC(=O)[C@@H]1[C@H]2C(=O)O[C@H](c3ccccc3)[C@H](c3ccccc3)N2[C@H](c2ccc(OCCOC(=O)[C@H]3C[C@H]4C(=O)N5CCC[C@H]5C(=O)N4[C@H]3c3ccc(O)cc3)cc2)[C@@]12C(=O)Nc1ccccc12	-0.876	0.223 (inactive)	-0.125	-0.185	0.252	1.12	0.333	1.27	0.95	1.19	0.912	1.2	0.782	0.81	1.37	1.58	-1.47	0.872	0.93	-0.803 (inactive)
O=C(NCC(F)(F)F)[C@@H]1c2ccccc2C(=O)N(Cc2ccccc2Cl)[C@H]1c1ccc(CO)cc1	-0.288	-0.152 (inactive)	-0.48	-0.182	0.761	0.546	1.03	-1.35	-0.584	-0.907	0.752	-0.778	-0.844	-0.81	-0.607	-0.434	0.97	-1.23	-0.742	-0.565 (inactive)
CCCNC(=O)[C@@H]1c2ccccc2C(=O)N(Cc2cc(F)cc(C(F)(F)F)c2)[C@H]1c1ccc(CO)cc1	-0.0179	0.457 (inactive)	0.193	0.171	0.584	2.2	-0.273	1.3	0.341	1.14	2.1	1.14	0.674	0.62	1.41	0.587	1.74	1.58	0.628	-0.747 (inactive)
CO[C@]12C=C(Br)[C@@H](C[C@@H]1c1ccccc1)[C@@]1(CO1)C2=O	0.139	-0.0467 (inactive)	0.0773	-0.11	0.143	-0.245	-0.0571	0.0999	0.77	0.0193	-0.22	-0.0095	-0.259	-0.0226	0.931	0.6	0.704	0.41	-0.297	-0.876 (inactive)
Cc1ccc(S(=O)(=O)c2cc3oc2CC[C@@H](CO)NC(=O)N(C)Cc2cn(nn2)C[C@H](Cc2ccccc2)NC3=O)cc1	0.811	0.222 (inactive)	-0.0006	-0.145	0.581	0.682	0.192	0.476	-0.479	0.894	3.02	-0.157	2.07	0.814	-0.0009	0.108	1.95	-0.442	-0.0961	-1.53 (inactive)
COc1cc(Cc2cc3c(c(CCc4ccccc4)n2)[Si](C(C)C)(C(C)C)OC3)cc(OC)c1OC	-0.237	-0.334 (inactive)	-0.0697	-0.165	0.0001	-0.177	-0.0868	-0.0118	0.182	0.255	0.151	-0.162	0.0612	-0.386	0.694	0.263	1.51	0.48	-0.14	0.874 (inactive)
CCOC(=O)C1=CC[C@@H](c2ccccc2)N(S(=O)(=O)c2ccc(C)cc2)[C@H]1C	0.972	0.102 (inactive)	0.29	0.0832	0.671	2.49	0.689	1.29	0.416	1.05	1.18	1.24	0.147	1.02	0.92	0.952	3.66	0.778	0.457	0.347 (inactive)
C[C@]1(C(=O)NCc2ccccc2)c2ccccc2C(=O)N(Cc2cc(C(F)(F)F)cc(C(F)(F)F)c2)[C@H]1c1ccc(CO)cc1	0.157	-0.471 (inactive)	0.154	0.0827	0.529	0.9	0.158	1.3	0.242	0.677	-0.152	1.19	0.415	0.749	1.34	1.72	0.195	0.221	0.322	-0.543 (inactive)
CC(C)[Si](OCCCNS(=O)(=O)c1ccc(Br)cc1)(C(C)C)C(C)C	0.406	-0.495 (inactive)	0.107	-0.0877	0.0774	0.468	0.194	1.33	0.29	1.08	0.479	1.04	0.339	0.348	0.928	0.828	-0.87	0.513	0.622	-1.22 (inactive)
COc1ccc([Si](C)(C)[C@@H]2[C@@H](CCO)O[C@]3(C(=O)N(Cc4ccc(NC(=O)[C@H](C)O)cc4)c4ccccc43)[C@H]2C)cc1	0.762	0.423 (inactive)	-0.0288	-0.127	0.348	1.42	-0.0561	1.32	-0.0817	1.08	1.79	1.06	0.293	0.94	0.403	0.137	-1.61	0.215	0.852	-0.546 (inactive)
CN(C)CCCC[C@@H]1NC(=O)[C@@H]2C[C@H](C(=O)NCCCCCNC(=O)CS)[C@H](c3ccc(O)cc3)N2C1=O	0.885	0.0077 (inactive)	0.0261	-0.0976	0.58	1.18	0.24	0.697	1.07	1.15	1.12	1.19	-0.0662	0.946	1.52	1.65	1.3	1.65	1.23	-1.11 (inactive)
